{"source": "PubChem BioAssay AID1159580", "about": "(chemical genetic matrix, 2015)", "experiment": "chemical genetic growth profiling, strain panel (AID 1159580);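 further: tested at 20 µM; growth read once vehicle control cultures reached saturation at 30 °C; 1 = growth at the plate median or of vehicle wells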", "details": "growth OD", "note": "Hit rate of the full screen: of about 5,500 compounds, about 2,000 (36%) were called active. Roughly 18% stayed inconclusive and do not appear here. No stated cut-off is given here; in the data, active means normalized growth mostly below about 0.91 (no sharp cut-off); inconclusive means no clear call, values can overlap the other calls; inactive means mostly above about 0.92. The list shows a part of the results."}
{"molecule": "CC(=O)c1cc2c(cc1O)OC(C)(C)C=C2", "values": [{"measurement": "normalized growth", "setting": "S. cerevisiae deletion strains, locus YAL013W, strain DEP1, stronger effect = lower value", "result": "0.991 (inactive)"}, {"measurement": "normalized growth", "setting": "S. cerevisiae deletion strains, locus YBR021W, strain FUR4, stronger effect = lower value", "result": "1.01 (inactive)"}, {"measurement": "normalized growth", "setting": "S. cerevisiae deletion strains, locus YBR229C, strain ROT2, stronger effect = lower value", "result": "0.983 (inactive)"}, {"measurement": "normalized growth", "setting": "S. cerevisiae deletion strains, locus YCL029C, strain bik1, stronger effect = lower value", "result": "0.993 (inactive)"}, {"measurement": "normalized growth", "setting": "S. cerevisiae deletion strains, locus YDL035C, strain GPR1, stronger effect = lower value", "result": "1 (inactive)"}, {"measurement": "normalized growth", "setting": "S. cerevisiae deletion strains, locus YDL074C, strain BRE1, stronger effect = lower value", "result": "0.974 (inactive)"}, {"measurement": "normalized growth", "setting": "S. cerevisiae deletion strains, locus YDL101C, strain DUN1, stronger effect = lower value", "result": "0.999 (inactive)"}, {"measurement": "normalized growth", "setting": "S. cerevisiae deletion strains, locus YDL134C, strain PPH21, stronger effect = lower value", "result": "1.01 (inactive)"}, {"measurement": "normalized growth", "setting": "S. cerevisiae deletion strains, locus YDL185W, strain tfp1, stronger effect = lower value", "result": "0.993 (inactive)"}, {"measurement": "normalized growth", "setting": "S. cerevisiae deletion strains, locus YDL192W, strain arf1, stronger effect = lower value", "result": "0.976 (inactive)"}, {"measurement": "normalized growth", "setting": "S. cerevisiae deletion strains, locus YDR101C, strain arx1, stronger effect = lower value", "result": "0.891 (active)"}, {"measurement": "normalized growth", "setting": "S. cerevisiae deletion strains, locus YDR162C, strain NBP2, stronger effect = lower value", "result": "1 (inactive)"}, {"measurement": "normalized growth", "setting": "S. cerevisiae deletion strains, locus YDR318W, strain mcm21, stronger effect = lower value", "result": "0.999 (inactive)"}, {"measurement": "normalized growth", "setting": "S. cerevisiae deletion strains, locus YDR388W, stronger effect = lower value", "result": "0.992 (inactive)"}, {"measurement": "normalized growth", "setting": "S. cerevisiae deletion strains, locus YDR502C, strain sam2, stronger effect = lower value", "result": "1 (inactive)"}, {"measurement": "normalized growth", "setting": "S. cerevisiae deletion strains, locus YER110C, stronger effect = lower value", "result": "0.979 (inactive)"}, {"measurement": "normalized growth", "setting": "S. cerevisiae deletion strains, locus YER155C, strain BEM2, stronger effect = lower value", "result": "0.975 (inactive)"}, {"measurement": "normalized growth", "setting": "S. cerevisiae deletion strains, locus YER167W, strain BCK2, stronger effect = lower value", "result": "0.96 (inactive)"}, {"measurement": "normalized growth", "setting": "S. cerevisiae deletion strains, locus YGL078C, strain dbp3, stronger effect = lower value", "result": "1.03 (inactive)"}, {"measurement": "normalized growth", "setting": "S. cerevisiae deletion strains, locus YGL086W, strain mad1, stronger effect = lower value", "result": "0.972 (inactive)"}, {"measurement": "normalized growth", "setting": "S. cerevisiae deletion strains, locus YGL248W, strain PDE1, stronger effect = lower value", "result": "0.997 (inactive)"}, {"measurement": "normalized growth", "setting": "S. cerevisiae deletion strains, locus YGR078C, strain PAC10, stronger effect = lower value", "result": "1.01 (inactive)"}, {"measurement": "normalized growth", "setting": "S. cerevisiae deletion strains, locus YGR135W, strain pre9, stronger effect = lower value", "result": "1.02 (inactive)"}, {"measurement": "normalized growth", "setting": "S. cerevisiae deletion strains, locus YGR252W, strain gcn5, stronger effect = lower value", "result": "1.07 (inactive)"}, {"measurement": "normalized growth", "setting": "S. cerevisiae deletion strains, locus YHR079C, strain IRE1 (second series), stronger effect = lower value", "result": "0.988 (inactive)"}, {"measurement": "normalized growth", "setting": "S. cerevisiae deletion strains, locus YHR094C, strain hxt1, stronger effect = lower value", "result": "0.983 (inactive)"}, {"measurement": "normalized growth", "setting": "S. cerevisiae deletion strains, locus YHR129C, strain ARP1, stronger effect = lower value", "result": "0.991 (inactive)"}, {"measurement": "normalized growth", "setting": "S. cerevisiae deletion strains, locus YHR200W, strain rpn10, stronger effect = lower value", "result": "0.97 (inactive)"}, {"measurement": "normalized growth", "setting": "S. cerevisiae deletion strains, locus YIL066C, strain RNR3, stronger effect = lower value", "result": "0.979 (inactive)"}, {"measurement": "normalized growth", "setting": "S. cerevisiae deletion strains, locus YIL073C, strain SPO22, stronger effect = lower value", "result": "1.03 (inactive)"}, {"measurement": "normalized growth", "setting": "S. cerevisiae deletion strains, locus YIL125W, strain kgd1, stronger effect = lower value", "result": "0.974 (inactive)"}, {"measurement": "normalized growth", "setting": "S. cerevisiae deletion strains, locus YIR030C, strain dcg1, stronger effect = lower value", "result": "0.982 (inactive)"}, {"measurement": "normalized growth", "setting": "S. cerevisiae deletion strains, locus YJL095W, strain BCK1, stronger effect = lower value", "result": "1.02 (inactive)"}, {"measurement": "normalized growth", "setting": "S. cerevisiae deletion strains, locus YJL134W, strain LCB3, stronger effect = lower value", "result": "0.98 (inactive)"}, {"measurement": "normalized growth", "setting": "S. cerevisiae deletion strains, locus YJL168C, strain set2, stronger effect = lower value", "result": "0.991 (inactive)"}, {"measurement": "normalized growth", "setting": "S. cerevisiae deletion strains, locus YJL187C, strain SWE1 (second series), stronger effect = lower value", "result": "1.03 (inactive)"}, {"measurement": "normalized growth", "setting": "S. cerevisiae deletion strains, locus YJR043C, strain POL32, stronger effect = lower value", "result": "0.935 (inactive)"}, {"measurement": "normalized growth", "setting": "S. cerevisiae deletion strains, locus YKL009W, strain mrt4, stronger effect = lower value", "result": "1.01 (inactive)"}, {"measurement": "normalized growth", "setting": "S. cerevisiae deletion strains, locus YKL068W, stronger effect = lower value", "result": "0.973 (inactive)"}, {"measurement": "normalized growth", "setting": "S. cerevisiae deletion strains, locus YKL085W, strain MDH1 (second series), stronger effect = lower value", "result": "0.976 (inactive)"}, {"measurement": "normalized growth", "setting": "S. cerevisiae deletion strains, locus YKL085W, strain MDH1, stronger effect = lower value", "result": "0.976 (inactive)"}, {"measurement": "normalized growth", "setting": "S. cerevisiae deletion strains, locus YKL190W, strain CNB1, stronger effect = lower value", "result": "0.991 (inactive)"}, {"measurement": "normalized growth", "setting": "S. cerevisiae deletion strains, locus YKR001C, strain vps1, stronger effect = lower value", "result": "0.968 (inactive)"}, {"measurement": "normalized growth", "setting": "S. cerevisiae deletion strains, locus YLR039C, strain RIC1, stronger effect = lower value", "result": "0.952 (inactive)"}, {"measurement": "normalized growth", "setting": "S. cerevisiae deletion strains, locus YLR058C, strain SHM2, stronger effect = lower value", "result": "0.999 (inactive)"}, {"measurement": "normalized growth", "setting": "S. cerevisiae deletion strains, locus YLR102C, strain apc9, stronger effect = lower value", "result": "0.981 (inactive)"}, {"measurement": "normalized growth", "setting": "S. cerevisiae deletion strains, locus YLR268W, strain sec22, stronger effect = lower value", "result": "0.99 (inactive)"}, {"measurement": "normalized growth", "setting": "S. cerevisiae deletion strains, locus YLR330W, strain CHS5, stronger effect = lower value", "result": "0.983 (inactive)"}, {"measurement": "normalized growth", "setting": "S. cerevisiae deletion strains, locus YLR371W, strain rom2, stronger effect = lower value", "result": "0.808 (active)"}, {"measurement": "normalized growth", "setting": "S. cerevisiae deletion strains, locus YLR418C, strain cdc73, stronger effect = lower value", "result": "0.964 (inactive)"}, {"measurement": "normalized growth", "setting": "S. cerevisiae deletion strains, locus YML016C, strain PPZ1, stronger effect = lower value", "result": "0.938 (inactive)"}, {"measurement": "normalized growth", "setting": "S. cerevisiae deletion strains, locus YML032C, strain rad52, stronger effect = lower value", "result": "0.993 (inactive)"}, {"measurement": "normalized growth", "setting": "S. cerevisiae deletion strains, locus YML124C, strain tub3, stronger effect = lower value", "result": "0.965 (inactive)"}, {"measurement": "normalized growth", "setting": "S. cerevisiae deletion strains, locus YMR078C, strain ctf18, stronger effect = lower value", "result": "0.956 (inactive)"}, {"measurement": "normalized growth", "setting": "S. cerevisiae deletion strains, locus YMR223W, strain ubp8, stronger effect = lower value", "result": "1.01 (inactive)"}, {"measurement": "normalized growth", "setting": "S. cerevisiae deletion strains, locus YMR307W, strain GAS1, stronger effect = lower value", "result": "1.15 (inactive)"}, {"measurement": "normalized growth", "setting": "S. cerevisiae deletion strains, locus YNL067W, strain RPL9B, stronger effect = lower value", "result": "1.01 (inactive)"}, {"measurement": "normalized growth", "setting": "S. cerevisiae deletion strains, locus YNL233W, strain BNI4, stronger effect = lower value", "result": "0.991 (inactive)"}, {"measurement": "normalized growth", "setting": "S. cerevisiae deletion strains, locus YNL250W, strain rad50, stronger effect = lower value", "result": "0.997 (inactive)"}, {"measurement": "normalized growth", "setting": "S. cerevisiae deletion strains, locus YNL271C, strain bni1, stronger effect = lower value", "result": "0.977 (inactive)"}, {"measurement": "normalized growth", "setting": "S. cerevisiae deletion strains, locus YNL298W, strain CLA4, stronger effect = lower value", "result": "1.01 (inactive)"}, {"measurement": "normalized growth", "setting": "S. cerevisiae deletion strains, locus YNL307C, strain MCK1, stronger effect = lower value", "result": "0.975 (inactive)"}, {"measurement": "normalized growth", "setting": "S. cerevisiae deletion strains, locus YNR052C, strain pop2, stronger effect = lower value", "result": "1.06 (inactive)"}, {"measurement": "normalized growth", "setting": "S. cerevisiae deletion strains, locus YOL012C, strain htz1", "result": "0.862 (inactive)"}, {"measurement": "normalized growth", "setting": "S. cerevisiae deletion strains, locus YOL147C, strain pex11, stronger effect = lower value", "result": "0.96 (inactive)"}, {"measurement": "normalized growth", "setting": "S. cerevisiae deletion strains, locus YOR061W, strain CKA2, stronger effect = lower value", "result": "0.982 (inactive)"}, {"measurement": "normalized growth", "setting": "S. cerevisiae deletion strains, locus YOR069W, strain VPS5, stronger effect = lower value", "result": "0.989 (inactive)"}, {"measurement": "normalized growth", "setting": "S. cerevisiae deletion strains, locus YOR136W, strain idh2, stronger effect = lower value", "result": "1.01 (inactive)"}, {"measurement": "normalized growth", "setting": "S. cerevisiae deletion strains, locus YOR144C, strain elg1, stronger effect = lower value", "result": "0.984 (inactive)"}, {"measurement": "normalized growth", "setting": "S. cerevisiae deletion strains, locus YOR184W, strain ser1, stronger effect = lower value", "result": "0.901 (inactive)"}, {"measurement": "normalized growth", "setting": "S. cerevisiae deletion strains, locus YOR316C, strain cot1, stronger effect = lower value", "result": "0.985 (inactive)"}, {"measurement": "normalized growth", "setting": "S. cerevisiae deletion strains, locus YPR119W, strain clb2, stronger effect = lower value", "result": "0.982 (inactive)"}, {"measurement": "normalized growth", "setting": "S. cerevisiae deletion strains, locus YPR141C, strain kar3, stronger effect = lower value", "result": "0.962 (inactive)"}, {"measurement": "normalized growth", "setting": "S. cerevisiae deletion strains, locus YPR163C, strain tif3, stronger effect = lower value", "result": "0.993 (inactive)"}, {"measurement": "normalized growth", "setting": "S. cerevisiae deletion strains, locus YPR167C, strain met16, stronger effect = lower value", "result": "0.993 (inactive)"}, {"measurement": "normalized growth", "setting": "S. cerevisiae deletion strains, strain wtn01, stronger effect = lower value", "result": "0.947 (inactive)"}, {"measurement": "normalized growth", "setting": "S. cerevisiae strains, strain wild type, stronger effect = lower value", "result": "0.983 (inactive)"}]}
